GLP1R ag: GLP-1 receptor (human) agonism | HEK293 GLP-1R CRE-luciferase, luminescence, 4-6 h; cells express a hypersensitive GLP-1R form | Potency, µM (titrated, usually from 45.6 µM), inactives show at the top dose activation, usual class: activators | hit rate 0.007% among 380,000 | AID 624172; further: % of control where 0% means no effect
GLP1R inv ag: inverse agonists of human GLP-1 receptor; P43220; HEK293 GLP-1R CRE-luciferase, luminescence, 24 h; GLP-1R form is constitutively active; Potency, µM (top dose mostly 38.3 µM), inactives show at the highest dose activity change, negative = inhibition, usual class: inhibitors; hit rate 1.6% among 410,000; AID 624417; further: on the % scale 0 is the no-effect control and ±100 the full control effect; nearly all actives have a fitted effect of over 55% in size
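Luminescence readout: a drop in cAMP-driven luciferase signal flags inverse agonism at a constitutively active GLP-1R stably expressed in HEK293. Compound exposure lasted 24 hr at 37 deg C, 5% CO2.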
RGS4 inhibitor: inhibitors of human regulator of G protein signaling 4; P49798; Transcreener GDP fluorescence polarization, RGS4-accelerated GTP hydrolysis; Potency, µM (highest dose often 114 µM), inactives show at the highest dose activity change, negative = inhibition, usual class: inhibitors; hit rate 0.039% among 390,000; AID 504845; further: on the % scale 0 is the no-effect control and ±100 the full control effect; nearly all actives have a fitted effect of over 75% in size
Target sequence (P49798 whole entry, looked up): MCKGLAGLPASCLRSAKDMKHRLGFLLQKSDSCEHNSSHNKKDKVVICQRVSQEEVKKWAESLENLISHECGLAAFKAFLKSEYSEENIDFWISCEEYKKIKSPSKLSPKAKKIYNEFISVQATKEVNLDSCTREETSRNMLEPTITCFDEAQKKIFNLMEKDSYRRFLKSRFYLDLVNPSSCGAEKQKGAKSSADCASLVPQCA
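MLSMR compounds (23 nl, pin-transferred) preincubated 10 min at room temperature with a 500nM (2x) first reagent, then RGS4 at 900nM (2x) plus Transcreener GDP mix added; fluorescence polarization (620/688 nm) read before and after 90 min at 30 °C.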
PTHR1 agonist: agonists of human PTHR1 parathyroid hormone receptor | Q03431 | HEK293 GP2 PTHR1 cells, GloSensor cAMP luminescence, 1 h | Potency, µM (series often up to 115 µM), for the others: top-dose activation, actives largely listed as activators | hit rate 0.075% among 410,000 | AID 743266; further: nearly all actives have a fitted effect of over 55% in size
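HEK-293-derived GP2 cells expressing PTHR1 and a GloSensor cAMP reporter, 3,000/well, plated overnight, given luciferin plus IBMX (each 0.5 mM as added) for 1 h at 37 °C, then compound for 1 h at 37 °C. Luminescence was read after 15 min at room temperature.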
GLP1R cytotox: cytotoxic in the GLP-1 receptor inverse agonist counter-screen; hit rate 0.13% among 410,000; HEK293 cAMP-luciferase reporter cells, luminescence, 24 h; Potency, µM (doses to about 38.3 µM), for the others: top-dose activity change, negative = inhibition, most hits filed as inhibitors;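 further: loss of luciferase light is scored as toxicity; on the % scale 0 is the no-effect control and ±100 the full control effect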
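1536-well qHTS counterscreen of the MLSMR; 200 cells/uL, 12 h pre-incubation, 23 nL cpd, 24 h at 37 deg C 5% CO2, luciferase detection reagent, 12 min RT, luminescence. Inhibition = undesired.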
Active calls of the source: *; i = inactive; ? = inconclusive; · = no result shown; [ ] = another dose, or the depositor's remark. Hits are enriched below; roughly 1.7% of the tested compounds scored in any of these assays. The call rests on the fitted dose curve; in most records, active means well fitted curve in the direction sought with a large enough effect; inconclusive means small, poorly fitted or top-dose-only effect, or another doubt; inactive means no such curve, though single readings can be large; an effect the other way counts as inactive or inconclusive. Potency means the concentration at half of the fitted maximal effect.

SMILES | GLP1R ag | GLP1R inv ag | RGS4 inhibitor | PTHR1 agonist | GLP1R cytotox
COc1ccc2nc(Nc3nc(CSc4nc5ccccc5[nH]4)cc(=O)[nH]3)nc(C)c2c1 | 1.8% | ? | 8.7% | i | -2.0%[1.53 µM]
COc1cc(-c2nnc(SCC(=O)N(Cc3ccccc3)C(C)(C)C)o2)cc(OC)c1OC | 5.0% | ? | 7.2% | -4.0%[57.5 µM] | 26.1%
Cc1nc2c(-c3ccc(F)cc3)cnn2c(N)c1-c1ccc(F)cc1 | 16.1% | 2µM* | 8.9% | -17.5% | -16.4%
N#Cc1c(-c2ccccc2)c(-c2ccccc2)nn(CC(=O)NNC(=O)Nc2ccc(Cl)cc2)c1=O | 5.0% | 10µM* | -20.5% | 15.2% | -21.6%
Oc1ccc2ccccc2c1N=Nc1ccccc1F | 1.3% | 16.3% | -0.3% | i | -12.1%
O=C(Nc1c(-c2ccccc2)nc2ccccn12)c1ccc(Br)cc1 | -0.2% | 11.2µM* | 26.0% | -12.3% | -25.3%
COc1ccc(-c2nc3ccccc3n2Cc2ccc(C(C)C)cc2)cc1 | 0.6% | 10µM* | -13.6% | -20.8% | 2.3%
Cc1cccc(NC(c2nnc(-c3ccccc3)o2)c2ccc(F)cc2Cl)c1C (stereo not given) | · | 4.2% | -10.8% | -8.5% | 9.7%
CCOC(=O)c1sc2nc(C)nc(NCc3ccc(Cl)cc3)c2c1C | 12.5% | ? | ? | -52.5% | -9.1%
COc1cc(CNc2ccc(CNc3ncn[nH]3)cc2)ccc1OCc1ccccc1 | 7.3% | 2µM* | -7.0% | -48.0% | -2.1%
N#CC(c1cccc(Cl)c1)c1ccc2c(C(F)(F)F)cc(C(F)(F)F)nc2n1 (stereo not given) | -23.7% | 3.16µM* | 11.5% | -12.4% | -27.4%
N#Cc1ccc(/C=N/N=C(N)N)cc1 | -9.5% | 9.6% | -6.7% | -15.8%[57.5 µM] | -14.1%
CCOc1ccccc1N=NC1C(=O)N(C(N)=S)N=C1C (stereo not given) | -1.8% | 0.891µM* | -26.4% | -8.5% | ?
O=C(CSc1nnc(COc2ccccc2)n1-c1ccccc1)c1cccs1 | 0.4% | 8.91µM* | ? | -17.0%[57.5 µM] | 5.7%
O=C(c1ccc2n[nH]nc2c1)N1CCN(c2ccc(C(F)(F)F)cn2)CC1 | -6.5% | 12.4% | -9.4% | -25.6% | 0.4%
CC(C)c1ccc(NS(=O)(=O)c2ccc3[nH]cc(C(=O)NC4CCCCC4)c(=O)c3c2)cc1 | · | ? | 14.9% | i | -21.6%
CCN(CC)CCCNC(=O)C(C)Sc1nc(-c2ccccc2)cc(C(F)(F)F)n1 (stereo not given) | 8.6% | 2.82µM* | 5.2% | i | 1.6%
O=C(CSc1nc2c([nH]c3ccccc32)c(=O)n1-c1ccccc1F)Nc1cccc(C(F)(F)F)c1 | 3.0% | 11.2µM* | -22.3% | -14.2% | -22.3%
Cc1cc(NC(=O)CSc2nc(-c3ccc(Cl)cc3)cs2)no1 | -1.3% | 13.5% | ? | i | 4.5%
O=C(NC1(C(F)(F)F)NC(=O)N(CCc2ccccc2)C1=O)c1ccc(Cl)cc1 (stereo not given) | -4.3% | ? | 13.3% | i | -4.9%
CNCCC=C1c2ccccc2CCc2ccccc21 | 11.3% | 6.31µM* | -16.0%[56.9 µM] | -5.3% | -18.1%
O=C(NCCCN1CCOCC1)/C(=C/c1ccc(-c2cccc([N+](=O)[O-])c2)o1)NC(=O)c1ccccc1 | -2.9% | -6.1% | · | i | -1.0%
CCN(CC)S(=O)(=O)c1ccc(N/N=C(\C)c2ccc(OC)cc2O)nc1 | -0.3% | 2.51µM* | 27.0% | -9.5% | ?
Cc1ccc(NC(=O)c2ccccc2OCC(=O)Nc2ccccc2F)cc1S(=O)(=O)N(C)C | 8.8% | ? | -5.8% | -17.3% | -17.4%
O=C(COc1ccccc1-c1ccccc1)N/N=C/c1ccc2ccccc2c1 | 21.5% | 1µM* | 1.5% | -17.6% | ?
CN(C)S(=O)(=O)c1ccc(NC(=O)N2CCN(c3cccc(C(F)(F)F)c3)CC2)cc1 | -13.7% | 3.55µM* | -3.1% | -38.8% | -6.4%
O=C(Nc1ccc(OC(F)(F)F)cc1)N1CCc2nc(NCc3cccc(Oc4ccccc4)c3)ncc2C1 | 8.1% | -63.1% | · | -91.2% | -17.0%
